Data from PubChem BioAssay (NCI).
About 83,000 compounds went through this panel and 20% of them were active in at least one assay; those are over-represented in the sample as a whole.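 Interpretation: 100, growth as untreated; towards 0, rising growth inhibition; 0, no net growth; 0 to -100, cell death. Compounds scoring below 10 were considered active.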 Calls of active or inactive are those of the source.

Experiments:
Assay in all cases: NCI-60 one-dose screen, 48 h (100 = growth as untreated, 0 = no growth, -100 = all killed)
Settings in all cases: 10 µM unless noted
BT-549 breast = test system: BT-549 breast
MDA-MB-435 melanoma = test system: MDA-MB-435 melanoma
SW-620 colon = test system: SW-620 colon
MCF7 breast = test system: MCF7 breast
HCT-116 colon = test system: HCT-116 colon
HCC-2998 colon = test system: HCC-2998 colon
KM12 colon = test system: KM12 colon

Measured: growth

O=C(c1cnn2c1NC(c1ccc(F)cc1)C2)N1CCCCC1 (stereo unspecified)
inactive: BT-549 breast 110% | MDA-MB-435 melanoma 94.8% | SW-620 colon 102% | MCF7 breast 93.2% | HCT-116 colon 98.2% | HCC-2998 colon 113% | KM12 colon 106%

COC(=O)[C@@]12CC[C@@H](C)[C@]3(C[C@@H](c4ccoc4)OC3=O)[C@H]1CC[C@@H]1O[C@@]12C
inactive: BT-549 breast 101% | MDA-MB-435 melanoma 99.8% | SW-620 colon 97.1% | MCF7 breast 96.7% | HCT-116 colon 95.5% | HCC-2998 colon 101% | KM12 colon 103%

Nc1cccc2c(=S)c3ccccc3[nH]c12
inactive: BT-549 breast 102% | MDA-MB-435 melanoma 106% | SW-620 colon 92.6% | MCF7 breast 85.6% | HCT-116 colon 93.4% | HCC-2998 colon 106% | KM12 colon 102%

Brc1ccc(Br)nn1
active: BT-549 breast -69.7% | MDA-MB-435 melanoma -96.3% | SW-620 colon -100% | MCF7 breast -72.4% | HCT-116 colon -97.3% | HCC-2998 colon -53.5% | KM12 colon -50.7%

Cc1cc(C)c(S(=O)O)c(C)c1
inactive: BT-549 breast 104% | MDA-MB-435 melanoma 103% | SW-620 colon 103% | MCF7 breast 109% | HCT-116 colon 109% | HCC-2998 colon 110% | KM12 colon 112%

CCN(CC)c1ccc2c(c1)OS(=O)(=O)N=C2
inactive: BT-549 breast 95.7% | MDA-MB-435 melanoma 101% | SW-620 colon 103% | MCF7 breast 94.7% | HCT-116 colon 99.5% | HCC-2998 colon 114% | KM12 colon 113%

COC(=O)c1ccc(C(=O)Nc2ccccc2N)cc1
inactive: BT-549 breast 60% | MDA-MB-435 melanoma 77.7% | SW-620 colon 72.3% | MCF7 breast 69.2% | HCT-116 colon 75.4% | HCC-2998 colon 85.8% | KM12 colon 86.3%

NC(=O)c1cc(Cl)ccc1NC(=O)COc1ccccc1
inactive: BT-549 breast 43.8% | SW-620 colon 35.3% | MCF7 breast 30.5% | HCT-116 colon 31.5% | HCC-2998 colon 83.1% | KM12 colon 38.3%
active: MDA-MB-435 melanoma -56.9%

COc1ccc(/C=C2\Oc3cc(C)c(Cl)cc3C2=O)cc1OC
inactive: BT-549 breast 89.1% | MDA-MB-435 melanoma 96.6% | SW-620 colon 104% | MCF7 breast 83.1% | HCT-116 colon 84.6% | HCC-2998 colon 116% | KM12 colon 100%

Cn1c2ccc(Cl)cc2c2nn(C(=O)c3ccccc3)c(=O)nc21
inactive: BT-549 breast 122% | MDA-MB-435 melanoma 111% | SW-620 colon 99.3% | MCF7 breast 94.7% | HCT-116 colon 104% | HCC-2998 colon 111% | KM12 colon 106%

N#Cc1c(-c2cccc(F)c2)cc(-c2ccc(Br)s2)[nH]c1=O
active: MDA-MB-435 melanoma -25.8%
inactive: BT-549 breast 65.7% | SW-620 colon 28.6% | MCF7 breast 63.4% | HCT-116 colon 30.8% | HCC-2998 colon 110% | KM12 colon 60.1%

Cc1ccc(N(CSc2ccc(Cl)cc2)CSc2ccc(Cl)cc2)cc1
inactive: BT-549 breast 19.1% | MDA-MB-435 melanoma 40.8% | SW-620 colon 31.4% | MCF7 breast 65.6% | HCT-116 colon 38.9% | HCC-2998 colon 88.1% | KM12 colon 18.4%

COc1cc(-c2nc(SC(C)C)nc(Nc3ccccc3C)c2C#N)cc(OC)c1OC
inactive: BT-549 breast 109% | MDA-MB-435 melanoma 106% | SW-620 colon 104% | MCF7 breast 101% | HCT-116 colon 114% | HCC-2998 colon 106% | KM12 colon 104%

O=C(N/N=C/c1ccc(OC(F)F)c(OC2CCCC2)c1)c1cnn2c1NC(c1ccccc1)C2 (stereo unspecified)
inactive: BT-549 breast 73.4% | MDA-MB-435 melanoma 18% | SW-620 colon 78.4% | MCF7 breast 69.2% | HCT-116 colon 67.4% | HCC-2998 colon 111% | KM12 colon 54.8%

O=C1/C(=C/c2ccc([N+](=O)[O-])cc2)Oc2ccc(O)cc21
inactive: BT-549 breast 96.5% | MDA-MB-435 melanoma 95% | SW-620 colon 25.9% | HCC-2998 colon 46% | KM12 colon 102%
active: MCF7 breast 3.33% | HCT-116 colon 9.15%

Cn1c2ccccc2c2nn(Cc3ccccc3)c(=O)nc21
inactive: BT-549 breast 110% | MDA-MB-435 melanoma 112% | SW-620 colon 99.3% | MCF7 breast 95.1% | HCT-116 colon 109% | HCC-2998 colon 114% | KM12 colon 104%

CCCCC/C=C\C/C=C/CCCCCCCCNC(=O)Nc1ccc([N+](=O)[O-])cc1
inactive: BT-549 breast 109% | MDA-MB-435 melanoma 68.3% | SW-620 colon 31.6% | MCF7 breast 103% | HCT-116 colon 40% | HCC-2998 colon 95.3% | KM12 colon 23.9%

CCCCCCCC/C=C\CCCCCCCCOc1cccc(CC(=O)NCC[N+]2(C)CCOCC2)c1
inactive: BT-549 breast 98.8% | MDA-MB-435 melanoma 94% | SW-620 colon 89.1% | MCF7 breast 83.8% | HCT-116 colon 78.5% | HCC-2998 colon 80.6% | KM12 colon 64.1%

Cc1ccc(S(=O)(=O)N(c2ccc(Cl)cc2)c2ccc(Br)cc2C(=O)O)cc1
inactive: BT-549 breast 134% | MDA-MB-435 melanoma 107% | SW-620 colon 104% | MCF7 breast 104% | HCT-116 colon 113% | HCC-2998 colon 115% | KM12 colon 108%

COc1ccc(/C=N\N2CCOCC2)cc1OC1CCCC1
inactive: BT-549 breast 83.8% | MDA-MB-435 melanoma 106% | SW-620 colon 100% | MCF7 breast 93.2% | HCT-116 colon 87.9% | HCC-2998 colon 112% | KM12 colon 106%

C[C@]1(CO)C[C@@H](O)C[C@]2(C)[C@@H]1CC[C@@]13C[C@@H]4[C@@H](C[C@H]12)[C@]4(C)C3
inactive: BT-549 breast 98.8% | MDA-MB-435 melanoma 99.5% | SW-620 colon 101% | MCF7 breast 102% | HCT-116 colon 89.3% | HCC-2998 colon 119% | KM12 colon 109%

COc1ccc(C2=NOC(CC(=O)N(CCO)CCO)C2)cc1OC1CCCC1 (stereo unspecified)
inactive: BT-549 breast 95.5% | MDA-MB-435 melanoma 104% | SW-620 colon 97.7% | MCF7 breast 95.2% | HCT-116 colon 79.6% | HCC-2998 colon 103% | KM12 colon 103%

COc1ccc(/C=N/NC(=O)c2cnn3c2NC(c2ccccc2)C3)cc1OC1CCCC1 (stereo unspecified)
inactive: BT-549 breast 93.3% | MDA-MB-435 melanoma 61.7% | SW-620 colon 97.5% | MCF7 breast 86.2% | HCT-116 colon 82% | HCC-2998 colon 110% | KM12 colon 81.3%

Cc1c(C(=O)Nc2nc(-c3ccccc3)cs2)nnn1-c1ccccc1Br
inactive: BT-549 breast 35.5% [50 µM] | MDA-MB-435 melanoma 20.1% [50 µM] | SW-620 colon 61% [50 µM] | MCF7 breast 19% [50 µM] | HCT-116 colon 32.6% [50 µM] | HCC-2998 colon 72.7% [50 µM] | KM12 colon 36.3% [50 µM]

Fc1c[c-]c(-c2ccccn2)c(F)c1.Fc1c[c-]c(-c2ccccn2)c(F)c1.[Cl][Pt+].[Cl][Pt+].c1ccc([PH+](C[PH+](c2ccccc2)c2ccccc2)c2ccccc2)cc1
active: MDA-MB-435 melanoma 5.73% | MCF7 breast 8.56% | HCT-116 colon 8.2%
inactive: BT-549 breast 15.8% | SW-620 colon 15.5% | HCC-2998 colon 22.4% | KM12 colon 12.3%

c1ccc(-c2n(Cc3ccc4ccccc4n3)c3ccccc3[n+]2Cc2ccc3ccccc3n2)cc1
active: BT-549 breast -0.501% | MDA-MB-435 melanoma -12.7% | SW-620 colon 2.87% | MCF7 breast 1.36% | HCT-116 colon 5.91% | HCC-2998 colon -3.47% | KM12 colon -61.2%

CSC1=CC(=O)c2ccccc2C1=O
inactive: BT-549 breast 92.3% | MDA-MB-435 melanoma 89.4% | MCF7 breast 93.2% | HCC-2998 colon 107% | KM12 colon 71.9%
active: SW-620 colon -55.2% | HCT-116 colon -57%

COc1cc(-c2nc(SC(C)C)nc(Nc3cccc(C)c3)c2C#N)cc(OC)c1OC
inactive: BT-549 breast 107% | MDA-MB-435 melanoma 107% | SW-620 colon 109% | MCF7 breast 98.1% | HCT-116 colon 115% | HCC-2998 colon 116% | KM12 colon 110%

CN(C)c1ccc(/C=C(\C#N)c2cc3ccccc3n2C)cc1
inactive: BT-549 breast 37.6% | SW-620 colon 21% | MCF7 breast 15.1% | HCT-116 colon 10.6% | HCC-2998 colon 20.1% | KM12 colon 18.5%
active: MDA-MB-435 melanoma -26.9%

NC(=O)c1cc(I)ccc1NC(=O)COc1ccc(Cl)cc1Cl
inactive: BT-549 breast 77.6% | MDA-MB-435 melanoma 14.9% | SW-620 colon 79.6% | MCF7 breast 72.2% | HCT-116 colon 90.7% | HCC-2998 colon 95.3% | KM12 colon 67.8%

c1ccc2cc(Cn3c(-c4ccc5ccccc5c4)[n+](Cc4ccc5ccccc5c4)c4ccccc43)ccc2c1
active: BT-549 breast -46.5% | MDA-MB-435 melanoma -80.4% | SW-620 colon -85% | MCF7 breast -70.1% | HCT-116 colon -61% | HCC-2998 colon -88.7% | KM12 colon -90.6%

O=C(NC1CC1)c1cc2n(n1)CC(c1ccccc1)N2 (stereo unspecified)
inactive: BT-549 breast 99.7% | MDA-MB-435 melanoma 99.4% | SW-620 colon 95.4% | MCF7 breast 85.9% | HCT-116 colon 102% | HCC-2998 colon 101% | KM12 colon 102%

COc1cc(/C=N/NC(=O)c2cnn3c2NC(c2ccccc2)C3)ccc1OC1CCCC1 (stereo unspecified)
inactive: BT-549 breast 16.8% | SW-620 colon 18.3% | MCF7 breast 16.8% | HCT-116 colon 18.9% | HCC-2998 colon 63.8% | KM12 colon 18.1%
active: MDA-MB-435 melanoma 0.812%
